Integrin act MD: activators of alpha7 integrin expression for muscular dystrophy. alpha7betagal myoblasts, beta-gal FDG fluorescence, 48 h. Potency, µM (doses to about 38.3 µM), usual class: activators. 350,000 compounds, 0.064% hits. AID 624291; active = well fitted activation curve with a large enough effect; inconclusive = small, poorly fitted or top-dose-only effect; inactive = no such curve, though single readings can be large or run the other way; note: nearly all actives have a fitted effect of over 60% in size
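alpha7betagal+/- myoblasts (passage 13, 250/well) treated 48 h at 37C with compounds at 1:260 dilution of DMSO stock. Lysed, then beta-galactosidase activity read as FDG fluorescence (ex 480/em 540) after 30 min, with pre-read for autofluorescence.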
D3 antag: blocks the human D3 dopamine receptor; P35462; D3R cells, DiscoveRx beta-arrestin luminescence, antagonist mode; active compounds read low; max response, negative = inhibition, %; 360,000 compounds, 2.5% hits; AID 652054; in the data active = max response below about -50%; inconclusive = no clear call, values can overlap the other calls
Target sequence (P35462 whole entry, looked up): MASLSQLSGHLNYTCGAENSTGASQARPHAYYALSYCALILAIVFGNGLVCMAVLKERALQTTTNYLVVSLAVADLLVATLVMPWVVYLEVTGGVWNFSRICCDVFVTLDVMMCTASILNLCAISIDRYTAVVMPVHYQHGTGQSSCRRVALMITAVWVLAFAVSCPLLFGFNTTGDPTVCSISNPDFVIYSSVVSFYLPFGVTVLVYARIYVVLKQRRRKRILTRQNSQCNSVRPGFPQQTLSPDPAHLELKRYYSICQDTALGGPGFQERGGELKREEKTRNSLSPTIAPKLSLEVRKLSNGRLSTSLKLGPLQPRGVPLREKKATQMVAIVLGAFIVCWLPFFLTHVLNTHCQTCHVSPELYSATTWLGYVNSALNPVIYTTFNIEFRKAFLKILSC
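Cells expressing the human receptor were seeded at 1500 cells/well, incubated overnight at 37 degrees C in 5% CO2, then exposed to library compounds with dopamine controls for 90 minutes at 37 degrees C before luminescent detection.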
DRD3 agonist: agonists of human D3 dopamine receptor; 410,000 compounds, 0.58% hits; max activation, %; P35462; D3R DiscoveRx beta-arrestin cells, luminescence, 90 min; in the data active = max activation above about 30%
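Agonist-mode cell screen: cells plated at 1500/well and incubated overnight at 37 °C, then exposed to library compounds for 90 min at 37 °C. Detection reagent was added for 30–60 min at room temperature, and luminescence was read.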
A number is an active result; - = inactive; ? = inconclusive; . = not tested or not shown; [ ] = another dose, or the depositor's remark. An excerpt weighted towards active compounds, which were near 2.9% of everything screened.

SMILES	Integrin act MD	D3 antag	DRD3 agonist
Cc1ccccc1CN1CCC(n2nccc2NC(=O)CCCc2ccccc2)CC1	-	-80	-
CCOc1cc(/C=C2/SC(=S)N(CC3CCCO3)C2=O)ccc1O (centres undefined)	-	-64	-
COc1cc([N+](=O)[O-])cc(/C=N/NC(=O)C(C)Nc2ccccc2C)c1O (centres undefined)	-	-98	-
Oc1ccc(CN2CCC(Cc3ccccc3)CC2)c2cccnc12	-	-88.2	-
CCN(CC)S(=O)(=O)c1cccc(C(=O)Oc2cccc(NC(=O)c3cccs3)c2)c1	-	-	-
CC(C)(C)OC(=O)NCCCC[C@H](NC(=O)c1[nH]cnc1C(=O)Nc1ccc(CNC(=O)OC(C)(C)C)cc1)C(=O)OC(C)(C)C	-	-	-
CN(C)S(=O)(=O)Nc1ccc(Oc2ccccc2)cc1	-	-	-
Cc1ccc(NC(=O)C(=O)NCC(c2cccnc2)N2CCOCC2)cc1Cl (centres undefined)	.	.	-
Cc1cc(-c2nn(-c3ccccc3F)cc2CN2CCCC(O)C2)c(C)s1 (centres undefined)	-	-	-
CC(=O)c1sc(NC(=O)c2c(-c3ccccc3)c(-c3ccccc3)nn(C)c2=O)nc1C	.	.	-
CSc1nnc(C2CCCN2)n1C (centres undefined)	-	-54	-
O=C(CCCc1ccccc1)Nc1ccnn1C1CCN(Cc2ccccn2)CC1	-	-	-
O=C(NN1C(=O)c2ccccc2NC1c1ccc([N+](=O)[O-])o1)c1ccccc1 (centres undefined)	-	-	-
COC(=O)c1cccc(C(=O)N2CCC(CO)(Cc3ccccc3Cl)CC2)c1	?	-	-
O=c1ccccn1CCOc1ccccc1Cl	-	-	-
COc1ccccc1CN1CCCC(C(=O)N2CCCCC2)C1 (centres undefined)	-	-	-
CCC(=O)OCCNc1cc(Sc2nc3ccccc3[nH]2)c2nonc2c1[N+](=O)[O-]	-	-115.9	-
Cc1ccccc1C(=O)NC1CC2CCC(C1)N2Cc1ccccc1 (centres undefined)	-	-86	-
O=C(C1CCC(CNS(=O)(=O)c2ccc(Br)s2)CC1)N1CCN(c2ccc(F)cc2)CC1 (centres undefined)	.	.	-
Cc1nc2ccc(NC(=O)c3cccc(C(F)(F)F)c3)cc2o1	-	-	-
Cc1nn(-c2cccc(Cl)c2)c2nc(-c3ccco3)cc(C(=O)O)c12	-	-	-
O=C(/C=C/c1ccc(S(=O)(=O)N2CCOCC2)cc1)NCc1ccccc1F	-	-	-
Cc1ccc(NC(=O)C2CCCCC2C(=O)O)cc1C (centres undefined)	11µM	-	-
Cc1ccc(C)c(OCC(O)CN2CCC(Cc3ccccc3)CC2)c1 (centres undefined)	-	-	-
C[C@@H]1CN([C@@H](C)CO)C(=O)CCCn2nncc2CO[C@H]1CN(C)S(=O)(=O)c1ccccc1F	-	-	-
SMILES	Integrin act MD	D3 antag	DRD3 agonist
COc1ccc(NC(=O)COC(=O)CN2C(=O)c3ccccc3C2=O)cc1	-	-54	-
COC(=O)C1=C(O)/C(=C/c2cccc(OC)c2O)N=C1C	-	?	-
c1ccc(COc2cccc(-c3cc4nc(NCCOc5ccccc5)ccn4n3)c2)cc1	.	-	-
COc1cccc(CNC(=O)c2nnc(Cc3ccc(Cl)cc3)o2)c1	.	.	-
Cc1c(C(=O)N(CCc2ccccc2)Cc2ccccc2)cccc1[N+](=O)[O-]	-	-	-
CN(C)CCCOC(=O)c1ccc(Cl)cc1Cl	-	?	-
C/C(=N\NC(=O)C(c1ccccc1)c1ccccc1)c1ccc(O)cc1	-	-	-
CCC1CCc2sc(C(=O)NCC(c3ccc(OC)cc3)N3CCCC3)cc2C1 (centres undefined)	-	-88.6	-
O=C(Nc1ccccc1)c1nnsc1S(=O)c1ccc(Cl)cc1 (centres undefined)	-	-58.9	-
N#Cc1c(-c2ccccc2)ccn(Cc2ccccc2Cl)c1=O	-	-51	-
COc1ccccc1N1CCN(C(=O)CCCn2nc(C)c([N+](=O)[O-])c2C)CC1	-	-	-
CCCC(=O)Nc1nnc(S(=O)(=O)N(C)c2ccccc2)s1	.	.	-
CC(C)c1c(C(=O)N/N=C/c2cccc(OCc3ccccc3)c2)nnn1-c1nonc1N	-	-	40
COc1ccc(NC(=O)CCC(=O)c2cccs2)cc1Cl	?	-	-
O=C(CSc1ncccn1)Nc1ccc(N2CCOCC2)cc1	-	?	-
CCc1[nH]nc2c1C(c1ccsc1)C(C#N)=C(N)O2 (centres undefined)	-	-	-
Cc1cccc(NC(=O)Nc2ccc(Oc3c(F)c(F)c(F)c(F)c3F)cc2)c1	-	-117	-
Cc1cc(-n2cccn2)ccc1CN1CCN(C2CCCC2)C(CCO)C1 (centres undefined)	-	-70.2	-
CCCS/C(N)=N/N=C/c1cc(C)ccc1O	-	-	-
Cc1oc2c(CN3CCCC3)c(O)ccc2c(=O)c1-c1ccccc1	-[7.66 µM]	-	-
COc1ccc(N2CCN(CC(O)COC(c3ccccc3)c3ccccc3)CC2)cc1 (centres undefined)	-	-	-
COc1cc(CN(C)C)cc(C=O)c1O	-	-	-
COc1ccc(NC(=O)c2csc3c2CCCCC3)cc1	.	.	-
CCCOC(=O)N[C@@H]1C(=O)N2C(C(=O)OCCC)=C(C)CS[C@H]12	-	-53.2	-
Cc1cc(C)c2c(CC(=O)NC3CCS(=O)(=O)C3)coc2c1 (centres undefined)	-	-	-
SMILES	Integrin act MD	D3 antag	DRD3 agonist
CN1CCC(C2(O)c3ccccc3CSc3sccc32)CC1 (centres undefined)	-	-67	-
CCS(=O)(=O)c1nc(S(=O)(=O)c2ccc(C)cc2)c(NCCCN2CCOCC2)s1	-	-	-
COc1ccc(-n2c(SC(C)C(=O)Nc3ncc(Cl)cc3Cl)nc3ccccc32)cc1 (centres undefined)	-	-	36
CCC1(c2ccc(OC)cc2)NC(=O)N(CC(=O)N2CCc3ccccc32)C1=O (centres undefined)	-	-	-
COc1ccc(N2CC(C(=O)Nc3ccc([N+](=O)[O-])cc3Br)CC2=O)cc1 (centres undefined)	-	-	-
CN(C)C(=S)Nc1cccc(C(F)(F)F)c1	10µM	-	-
CN(C)CCNc1ncnc2ccccc12	-	-	-
CCc1nc2c(OCC(=O)c3ccc(F)cc3)cccn2c1N(C)C(=O)COc1ccccc1	.	-	-
O=C(CN1CCN(Cc2ccccc2)CC1)c1ccccc1	-	-	-
Cc1cc(Sc2ccc([N+](=O)[O-])cn2)ccc1Br	-	-	-
CC(=O)N1N=C(c2cccs2)CC1c1cccc([N+](=O)[O-])c1 (centres undefined)	-	-60	-
O=C(c1nnsc1S(=O)c1ccc(Cl)cc1)N1CCOCC1 (centres undefined)	-	-50.7	-
Cc1cc(=O)[nH]c(SCc2nc3ccccc3s2)n1	-	-	-
Cc1ccc(-n2nc(C(=O)N3CCCCC3)c(=O)n(C)c2=O)cc1	.	.	-
COc1ccc(S(=O)(=O)N2CCN(C(=O)[C@H](Cc3ccccc3)NC(=O)c3ccco3)CC2)cc1	-	-	-
Cc1cc(C)c(C(=O)COC(=O)c2cc([N+](=O)[O-])ccc2NCCO)cc1C	-	-	-

Screening data deposited in PubChem BioAssay by National Center for Advancing Translational Sciences (NCATS).
